The text below walks through data of PubChem BioAssay (Tox21).

Records with an inconclusive call do not appear. Entries that show only a call come without a potency. The source made the active and inactive calls. The call rests on the fitted dose curve; in most records, active means well fitted curve in the direction sought with a large enough effect in the repeat runs; inconclusive means weak or mixed curves; inactive means no such curve, though single readings can be large; an effect the other way counts as inactive or inconclusive. Where a SMILES comes first, the peptide text is derived from it. [ ]: non-standard residue; d: D form. pGlu = O=C1CC[C@@H](C(=O)O)N1
Further: nearly all actives have a fitted effect of over 50% in size.

The nature of one experiment: qHTS RealTime-Glo MT Cell Viability Assay in HepG2 cells - 24 hour (AID 1224867). To be noted: RealTime-Glo luminescence; series mostly up to 76.8 µM. Put shortly:
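HepG2 suspension premixed with RealTime-Glo reagents is plated at 600 cells per well and left 5 h at 37 C/5% CO2. Compounds in DMSO then go in, and bioluminescence reflecting viable cell number is recorded over 40 h.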
In general terms: In qHTS, concentration-response curves come from the screen itself.
`Clc1cc(Cl)c(Cl)nc1Cl`: the call was inactive.

For the molecule `C[C@@H]1CCC[C@H](C)N1`, the call was inactive.

As for `CCOC(=O)OC(C)OC1=C(C(=O)Nc2ccccn2)N(C)S(=O)(=O)c2ccccc21` (stereo not drawn), the outcome was inactive.

For `O=C(O)CC(C(=O)O)S(=O)(=O)O` (stereo not drawn), the outcome was inactive.

On to `[O-][n+]1cccc(CO)c1`, for which the outcome was inactive.

Regarding `CC(=O)c1ccccc1[N+](=O)[O-]`, the result was inactive.

Consider `Cc1cccc(C)c1NC(=O)CC12CCCN1CCC2`, for which the molecule was called inactive.

In the case of `OCCCCCO`, the call was inactive.

As to `CC(COc1ccccc1)NN` (stereo not drawn), the call was inactive.

On to `NS(=O)(=O)Cc1noc2ccccc12`, for which the call was inactive.

Take `Cc1cc(C)c(N=Nc2c(O)c(S(=O)(=O)O)cc3cc(S(=O)(=O)O)ccc23)cc1C`: the activity change, negative = cytotoxicity was -1.15% [at 6.97 µM] (inactive).

For the molecule `Nc1c2c(nc3c1CCC3)CCCC2`, the call was inactive.

For the molecule `O=S(=O)(O)c1cccc2c(S(=O)(=O)O)cccc12`, the call was inactive.

On to `CCCCCCCCN1CCCC1=O`, for which the molecule was classed as inactive.

In the case of `CNCC(O)c1ccc(O)c(O)c1` (stereo not drawn), the result was inactive.

As for `O=S(=O)(O)c1cccc(S(=O)(=O)O)c1`, the outcome was inactive.

On to `CCCO[Si](OCCC)(OCCC)OCCC`, for which the molecule was classed as inactive.

Turning to `CC[C@H]1OC(=O)[C@H](C)[C@@H](O[C@H]2C[C@@](C)(OC)[C@@H](O)[C@H](C)O2)[C@H](C)[C@@H](O[C@@H]2O[C@H](C)C[C@H](N(C)C)[C@H]2O)[C@](C)(OC)C[C@@H](C)C(=O)[C@H](C)[C@@H](O)[C@]1(C)O`, the result was inactive.

Regarding `C=CCCCCCCCCC(=O)OCC`, the molecule was classed as inactive.

Take `CO[Si](C)(OC)c1ccccc1`: the call was inactive.

For the molecule `C=CCCC(=O)O`, the call was inactive.

On to `O=Cc1cccc(Br)c1`, for which the call was inactive.

As for `CN1C(C)(C)CC(O)CC1(C)C`, the molecule was classed as inactive.

Consider `C[N+]1(CC2COC(c3ccccc3)(c3ccccc3)O2)CCCCC1` (stereo not drawn), for which the activity change, negative = cytotoxicity was -0.511% [at 15.8 µM] (inactive).

Consider `Clc1cc(Cl)cc(Cl)c1`, for which the molecule was called inactive.

In the case of `CCOC(=O)COC(=O)c1ccccc1C(=O)OCC`, the call was inactive.

With `CC1=NN(c2cccc(S(=O)(=O)O)c2)C(=O)C1`, the outcome was inactive.

`CN1CCC(=C2c3ccccc3CCc3cccnc32)CC1`: the result was inactive.

Consider `Cc1nc(C2CCCCC2)c(-c2ccc(S(N)(=O)=O)c(F)c2)o1`, for which the molecule was called inactive.

As to `Nc1ccn([C@@H]2O[C@H](CO)[C@@H](O)C2(F)F)c(=O)n1`, the result was inactive.

Take `CCCCCCC1CCC(=O)O1` (stereo not drawn): the molecule was called inactive.

As to `C=COCC1CCC(COC=C)CC1` (stereo not drawn), the outcome was inactive.

As to `CC1(C)OC[C@@H](COC(=O)CCc2ccc(OC[C@@H](O)CNCCNC(=O)N3CCOCC3)cc2)O1`, the result was inactive.

With `CC(=O)Oc1cccc(C)c1`, the result was inactive.

As to `CCC(C(=O)NC(=O)NC(C)=O)c1ccccc1` (stereo not drawn), the outcome was inactive.

Consider `O=C(O)CCCC[P+](c1ccccc1)(c1ccccc1)c1ccccc1`, for which the molecule was classed as inactive.

With `CCCCOCCOC(=O)CCCCCCCCC(=O)OCCOCCCC`, the molecule was called inactive.

With `CCNC(=O)[C@@H]1CCCN1C(=O)[C@H](CCCN=C(N)N)NC(=O)[C@H](CC(C)C)NC(=O)CNC(=O)[C@H](Cc1ccc(O)cc1)NC(=O)[C@H](CO)NC(=O)[C@H](Cc1c[nH]c2ccccc12)NC(=O)[C@H](Cc1cnc[nH]1)NC(=O)[C@@H]1CCC(=O)N1` ([pGlu]HWSYGLRP-NHEt), the molecule was classed as inactive.

A short description of another experiment: qHTS RealTime-Glo MT Cell Viability Assay in HEK293 cells - 32 hour (AID 1224868). Further: potency means the concentration at half of the fitted maximal effect. On activity change, negative = cytotoxic: top concentration of the series differs between compounds. The following applies: RealTime-Glo luminescence; series mostly up to 76.8 µM. Put shortly:
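Reads taken at 0, 8, 16, 24, 32 and 40 h from the same wells. HEK293 cells (600/well) carried RealTime-Glo reagents from seeding, with compound added after a 5 h settle at 37 C.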
`Clc1cc(Cl)c(Cl)nc1Cl`: the Potency result was “inactive”.

As for `C[C@@H]1CCC[C@H](C)N1`, the Potency result was “inactive”.

For the molecule `CCOC(=O)OC(C)OC1=C(C(=O)Nc2ccccn2)N(C)S(=O)(=O)c2ccccc21` (stereo not drawn), the Potency result is “inactive”.

As for `O=C(O)CC(C(=O)O)S(=O)(=O)O` (stereo not drawn), the Potency entry was “inactive”.

Turning to `[O-][n+]1cccc(CO)c1`, the Potency entry is “inactive”.

In the case of `CC(=O)c1ccccc1[N+](=O)[O-]`, the Potency result is “inactive”.

As for `Cc1cccc(C)c1NC(=O)CC12CCCN1CCC2`, the Potency result was “inactive”.

`OCCCCCO`: the Potency entry is “inactive”.

With `CC(COc1ccccc1)NN` (stereo not drawn), the Potency entry was “inactive”.

As to `NS(=O)(=O)Cc1noc2ccccc12`, the Potency entry was “inactive”.

In the case of `Nc1c2c(nc3c1CCC3)CCCC2`, the Potency entry is “inactive”.

Take `CCCCCCCCN1CCCC1=O`: the Potency result is “inactive”.

For `CNCC(O)c1ccc(O)c(O)c1` (stereo not drawn), the Potency entry was “inactive”.

As to `O=S(=O)(O)c1cccc(S(=O)(=O)O)c1`, the Potency result is “inactive”.

On to `CCCO[Si](OCCC)(OCCC)OCCC`, for which the Potency entry was “inactive”.

As to `CC[C@H]1OC(=O)[C@H](C)[C@@H](O[C@H]2C[C@@](C)(OC)[C@@H](O)[C@H](C)O2)[C@H](C)[C@@H](O[C@@H]2O[C@H](C)C[C@H](N(C)C)[C@H]2O)[C@](C)(OC)C[C@@H](C)C(=O)[C@H](C)[C@@H](O)[C@]1(C)O`, the Potency entry was “inactive”.

In the case of `C=CCCCCCCCCC(=O)OCC`, the Potency result is “inactive”.

Regarding `CO[Si](C)(OC)c1ccccc1`, the Potency result is “inactive”.

For the molecule `C=CCCC(=O)O`, the Potency entry was “inactive”.

For the molecule `O=Cc1cccc(Br)c1`, the Potency result is “inactive”.

Turning to `CN1C(C)(C)CC(O)CC1(C)C`, the Potency result was “inactive”.

On to `C[N+]1(CC2COC(c3ccccc3)(c3ccccc3)O2)CCCCC1` (stereo not drawn), for which the activity change, negative = cytotoxic is -5.88% [at 15.8 µM] (inactive).

Take `Clc1cc(Cl)cc(Cl)c1`: the Potency result was “inactive”.

As to `CCOC(=O)COC(=O)c1ccccc1C(=O)OCC`, the Potency entry was “inactive”.

Turning to `CC1=NN(c2cccc(S(=O)(=O)O)c2)C(=O)C1`, the Potency entry was “inactive”.

Take `CN1CCC(=C2c3ccccc3CCc3cccnc32)CC1`: the Potency entry was “inactive”.

As for `Nc1ccn([C@@H]2O[C@H](CO)[C@@H](O)C2(F)F)c(=O)n1`, the Potency is 1.07 µM (active).

As to `CCCCCCC1CCC(=O)O1` (stereo not drawn), the Potency result was “inactive”.

As to `C=COCC1CCC(COC=C)CC1` (stereo not drawn), the Potency entry is “inactive”.

For `CC1(C)OC[C@@H](COC(=O)CCc2ccc(OC[C@@H](O)CNCCNC(=O)N3CCOCC3)cc2)O1`, the Potency result is “inactive”.

On to `CC(=O)Oc1cccc(C)c1`, for which the Potency entry is “inactive”.

For `CCC(C(=O)NC(=O)NC(C)=O)c1ccccc1` (stereo not drawn), the Potency entry is “inactive”.

Turning to `O=C(O)CCCC[P+](c1ccccc1)(c1ccccc1)c1ccccc1`, the Potency entry was “inactive”.

As for `CCCCOCCOC(=O)CCCCCCCCC(=O)OCCOCCCC`, the Potency result is “inactive”.

Turning to `CCNC(=O)[C@@H]1CCCN1C(=O)[C@H](CCCN=C(N)N)NC(=O)[C@H](CC(C)C)NC(=O)CNC(=O)[C@H](Cc1ccc(O)cc1)NC(=O)[C@H](CO)NC(=O)[C@H](Cc1c[nH]c2ccccc12)NC(=O)[C@H](Cc1cnc[nH]1)NC(=O)[C@@H]1CCC(=O)N1` ([pGlu]HWSYGLRP-NHEt), the Potency entry was “inactive”.
